From PubChem BioAssay
Hits are enriched below; roughly 7.7% of the tested compounds scored in any of these assays.
Sm TGR block: inhibitors of Schistosoma mansoni thioredoxin glutathione reductase; purified TGR, DTNB reduction, TNB absorbance 405 nm; Potency, µM (doses to about 114 µM), without a hit: at the top dose activity change, negative = inhibition, usual class: inhibitors; 360,000 compounds, 3% hits; note: potency is the fitted concentration of half-maximal effect; nearly all actives have a fitted effect of over 60% in size
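First, TGR (20 nM dispensed) and NADPH were mixed with compound. Second, a 15 min room-temperature incubation followed. Third, further NADPH and then DTNB were added to start the reaction. Finally, TNB absorbance was monitored kinetically.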
RE007 growth inh: less growth of the S. pombe RE007 Vpr strain; S. pombe RE007 Vpr strain, BacTiter-Glo ATP luminescence, 24 h; Potency, µM (highest dose often 92.2 µM), inactives show at the highest dose activity change, negative = less growth, usual class: inhibitors; 360,000 compounds, 0.21% hits; active = well fitted falling curve with a large enough effect; inconclusive = small, poorly fitted or top-dose-only effect; inactive = no such curve, though single readings can be large or run the other way; note: potency is the fitted concentration of half-maximal effect; nearly all actives have a fitted effect of over 50% in size
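Fission yeast strain RE007, carrying one chromosomally integrated HIV-1 vpr copy, was seeded at OD 0.01 in PMG+AL medium with 23 nL pinned compound. After 24 h at 30 °C and 99% humidity, viability was read by BacTiter-Glo luminescence.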
FMDV inh: foot and mouth disease virus antiviral activity; AID 1159524; Potency, µM (top dose mostly 57.9 µM), for inactives: at the highest dose activity change, negative = inhibition, actives largely listed as inhibitors; 410,000 compounds, 1.2% hits; FMDV antiviral cell-based qHTS; calls by dose curve; tested in HEK293T cells; note: read-out not given here; potency is the fitted concentration of half-maximal effect; nearly all actives have a fitted effect of over 45% in size
Giardia FBPA inh: inhibitors of Giardia lamblia fructose-1,6-bisphosphate aldolase; 290,000 compounds, 0.71% hits; Potency, µM (series often up to 59.6 µM), inactives show top-dose activity, negative = inhibition, hits mostly inhibitors; purified Giardia FBPA; A8B2U2; note: potency is the fitted concentration of half-maximal effect; nearly all actives have a fitted effect of over 55% in size
Target sequence (A8B2U2 whole entry, looked up): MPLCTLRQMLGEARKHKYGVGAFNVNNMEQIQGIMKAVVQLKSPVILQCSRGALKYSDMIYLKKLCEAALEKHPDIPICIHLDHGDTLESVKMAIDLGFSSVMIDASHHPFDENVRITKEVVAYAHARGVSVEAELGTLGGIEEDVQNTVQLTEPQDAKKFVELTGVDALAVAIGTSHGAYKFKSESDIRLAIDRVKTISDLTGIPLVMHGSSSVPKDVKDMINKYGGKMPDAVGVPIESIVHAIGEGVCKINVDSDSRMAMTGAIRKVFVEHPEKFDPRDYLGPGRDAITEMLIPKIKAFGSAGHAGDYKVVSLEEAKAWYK
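40 nM FBPA preincubated 10 min at RT with compound (up to 57.5 uM final), then substrate plus GAPDH/TPI/NAD/arsenate coupling and diaphorase/resazurin added. Fluorescence read after 20 min at RT, 525/598 nm.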
TbPYK inhibitor: blocks Trypanosoma brucei pyruvate kinase; Potency, µM (top dose mostly 76.8 µM), without a hit: at the highest dose activity, negative = inhibition, most hits filed as inhibitors; 410,000 compounds, 0.12% hits; TbPYK enzyme, Kinase-Glo Plus ATP luminescence, 45 min; AID 624173; note: potency is the fitted concentration of half-maximal effect; nearly all actives have a fitted effect of over 50% in size
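Readout: single end-point luminescence (Kinase-Glo Plus, 10 min). Reaction conditions were TbPYK/substrate plus 130 uM ADP, 45 min at RT, pH 7.2 TEA buffer. No-enzyme wells served as controls, and data were normalized before concentration-response fitting.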
HCMV antiviral: human cytomegalovirus inhibition | 410,000 compounds, 4.5% hits | activity change, negative = inhibition, % at 57.5 µM | HFF cells, HCMV-luciferase reporter, 72 h; active compounds read low; in the data active = activity change below about -60%; inconclusive = no clear call, values can overlap the other calls; inactive = above about -39%
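Cell-based, HFFs, 1000 cells/well, 16 h 37C; cpds in DMSO + HCMV-luc, MOI 1 PFU/cell; 72 h 37C; OneGlo luminescence after 5 min RT; norm. to buffer vs Salinomycin 10uM.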
Starred values were filed as active, the others as inactive; ? = inconclusive; · = not tested or not shown; + = active, no number; [ ] = another dose, or the depositor's remark. Unless noted, calls come from the whole dose curve; as a rule, active = well fitted curve in the direction sought with a large enough effect; inconclusive = small, poorly fitted or top-dose-only effect, or another doubt; inactive = no such curve, though single readings can be large; an effect the other way counts as inactive or inconclusive. % is set by controls: 0 for no effect and ±100 for the full control effect.

SMILES	Sm TGR block	RE007 growth inh	FMDV inh	Giardia FBPA inh	TbPYK inhibitor	HCMV antiviral
CCc1ccc(-c2nc(CS(=O)CC(=O)NCCc3ccccc3)c(C)o2)cc1 (stereo not given)	10µM*	3%	19%	·	0%	10
COc1ccc(CNC(=O)C(CC(C)C)NS(=O)(=O)c2ccc3c(c2)oc(=O)n3C)cc1 (stereo not given)	4%	·	3%	·	-4%	6
Cn1nc(C(F)(F)F)c(/C=N/OC(=O)c2ccccc2)c1Sc1ccc(Cl)cc1	0%	14%	?	-6%	-7%	-63*
Cc1ccc(Oc2ccccc2NC(=O)CN2C(=O)NC3(CCCC3)C2=O)cc1	-8%	21%	0%	·	3%	-106*
CC1CN(C(=O)N2CCC(C(=O)NCCCc3ccccc3)CC2)c2ccccc2O1 (stereo not given)	-9%	·	-3%	·	-7%	-2
COC(=O)[C@]12CCCCC=C1N(Cc1cccc3ccccc13)C(=O)[C@H](CC(=O)NCCC(C)C)C2	·	4%	-26%	·	6%	-61*
Cn1cnc(S(=O)(=O)N2CCC(C(=O)N3CCN(c4ccc(Cl)cc4)CC3)CC2)c1	-9%	·	-7%	·	-5%	-14
CCOc1cccc(C(=O)N(Cc2ccc(C)o2)C2CCS(=O)(=O)C2)c1 (stereo not given)	-1%	·	-10%	·	-3%	24
CN(C)c1ccc(N(C)C)c(C(O)(c2ccccc2)c2ccccc2)c1	·	·	·	·	·	-35
CC(C)C[C@H]1CNC(=S)N1C[C@H]1CCCN1C[C@H](Cc1ccccc1)N1C[C@H](Cc2ccc(O)cc2)N(CC2CCCCC2)C1=S	·	3%	-23%	·	-5%	-22
O=C(NNC(=S)Nc1ccc(C(=O)O)c(O)c1)c1ccncc1	·	13%	13µM*	·	-5%	0
COc1ccc(CC(=O)Nc2ccc(-c3nc4ccccc4s3)cc2Cl)cc1OC	5%	·	2%	·	-8%	-28
CS(=O)(=O)N1N=C(c2ccco2)CC1c1ccc(Br)cc1 (stereo not given)	?	7%	73%	6%	2%	32
N=c1c2c(n(Cc3ccc(Br)cc3)c3c1CCC3)CCCC2	-7%	-9%	40µM*	-1%	4%	-95*
CCOc1ccc(N2C(=O)C(c3nnnn3C(C)(C)C)N(Cc3ccc(OC)c(OC)c3)C2=O)cc1 (stereo not given)	·	·	·	·	·	-6
C[C@H](NC(=O)c1nc[nH]c1C(=O)N[C@@H](Cc1ccccc1)C(=O)OC(C)(C)C)C(=O)OC(C)(C)C	9%	-11%	-15%	-21%	-4%	34
CS(=O)(=O)N1CCCc2cc(C(=O)Nc3cccc(C(F)(F)F)c3)ccc21	-7%	·	25µM*	·	-4%	?
Cc1cc(S(=O)(=O)N2CCN(c3ccccc3F)CC2)ccc1-n1cnnn1	0%	0%	?	-9%	-4%	-77*
Cn1c(=O)[nH]c(Nc2ccccc2)c([N+](=O)[O-])c1=O	13%	-7%	2%	0%	4%	-94*
CCOc1cc(C2CC(=O)N3CN(C4CCCCC4)CSC3=C2C#N)ccc1O (stereo not given)	10µM*	-8%	-13%	0.79µM*	?	3
CCc1ccc(-n2nc(CO)c(C(=O)NC(C)c3ccc(Cl)cc3)n2)cc1 (stereo not given)	-1%	·	-14%	·	4%	0
CCC(=O)N1CCC2(CC1)Oc1ccc(F)cc1C(=O)C21CC(c2ccccc2)=NO1 (stereo not given)	50µM*	5%	-15%	4%	3%	-13
O=C(O)C1C2C=CC(O2)C1C(=O)Nc1ccc(S(=O)(=O)Nc2ccccc2)cc1 (stereo not given)	6.3µM*	-4%	24%	24%	?	-23
O=C(COCc1cc(-c2ccc3c(c2)OCO3)on1)NCc1ccccc1Cl	2%	·	25%	·	-1%	9
COc1cccc(-n2c(Cn3nc(C(F)F)cc3C(F)F)n[nH]c2=S)c1	0%	-7%	0%	-17%	?	22
SMILES	Sm TGR block	RE007 growth inh	FMDV inh	Giardia FBPA inh	TbPYK inhibitor	HCMV antiviral
Cc1ccccc1Nc1c(-c2ccc(Cl)cc2)nc2c(C)cccn12	3%	·	-11%	·	-10%	0
COc1ccc(CN2CCC(n3cc(C(=O)N4CCCCC4)nn3)CC2)c(OC)c1	·	·	-10%	·	·	·
COc1ccccc1C(=O)Nc1cccc(N2CCC(NCc3cnn(-c4ccccc4)n3)CC2)c1	·	·	-19%	·	·	·
O=C(COc1ccccc1)NCCc1csc(-c2ccc(Cl)cc2)n1	-3%	·	-24%	·	2%	2
O=C(CN1CCN(S(=O)(=O)N2CCCCCC2)CC1)Nc1cc(Cl)ccc1Cl	1%	-3%	-27%	·	3%	-36
O=C(OCn1ncc(Cl)c(Cl)c1=O)c1ccc(C(F)(F)F)cc1	0%	-9%	?	6%	10%	-86*
c1ccc2c(N3CCCCCC3)nc(CN3CCCCC3c3nccs3)nc2c1 (stereo not given)	·	·	-13%	·	·	·
COc1cc(CNn2cn[nH]c2=S)cc(Br)c1OCc1ccccc1F	3%	0%	-24%	0%	?	-8
O=C(CCl)Nc1nc(-c2ccco2)c(-c2ccco2)s1	0.4µM*	6%	-29%	-27%	-16%	-69*
COC(=O)c1cccc(NC(=S)Nc2ccccc2Cl)c1	22µM*	-9%	44%	-18%	0%	12
COc1ccc(N(CC(O)Cn2c3ccccc3c3ccccc32)S(=O)(=O)c2ccccc2)cc1 (stereo not given)	1%	14%	?	-6%	0%	-78*
CCCNC(=O)c1ccc(-c2nc(CS(=O)(=O)c3ccc(C)cc3)c(C)o2)cc1	40µM*	·	-5%	·	-1%	6
CCOC(=O)N1C/C(=C\c2ccccc2)C(=O)/C(=C/c2ccccc2)C1	-23%	·	20µM*	-4%	2%	-101*
COc1ccc(CN2C(=O)C(n3ccc4ccccc43)c3cc(OC(F)(F)F)ccc32)cc1 (stereo not given)	·	·	·	·	·	-91*
Cc1ccc(C)c(N2CCN(C(=O)CCS(=O)(=O)c3ccc4c(c3)NC(=O)C(C)S4)CC2)c1 (stereo not given)	0%	2%	16µM*	·	0%	+
COC(=O)C1=C[C@@H](C(=O)OC)C2C3=C(C(=O)[C@@]2(C)NC(=O)c2ccccc2)[C@H](C)n2c(=O)n(C)c(=O)n2[C@@H]3C1 (stereo not given in full)	·	·	·	3%	·	·
Cn1cc(CNC2CCN(c3cccc(NC(=O)c4cccnc4)c3)CC2)cn1	·	·	-8%	·	·	·
CC(=O)c1cc(-c2ccccc2)n(CC(=O)N2CCN(C3CCCC3)CC2)c1C	40µM*	-8%	-18%	2%	5%	-8
CC(C)Oc1ccc(CN2CCC(n3nccc3NC(=O)C3CC3)CC2)cc1	40%	1%	-1%	·	3%	-70*
COc1ccc2ccccc2c1/C=N/NC(=O)c1cccc([N+](=O)[O-])c1	10%	-7%	2%	0%	-4%	-62*
CCOC(=O)Cn1c(=O)n(C2CCCCC2)c2nc(-c3cccc(F)c3)nc(C(N)=O)c21	-10%	·	-13%	·	-2%	7
COc1cccc(CN(C)C(=O)c2cccc(S(=O)(=O)N3CCN(c4ccc(F)cc4)CC3)c2)c1OC	2%	20%	20µM*	·	1%	-80*
